Consider 18 compounds from PubChem BioAssay (Tox21).

Molecules are shown by their SMILES. Several values for one entry are separate records, joined by “and”; a condition that tells them apart may be missing. Equal entries are not always repeated. Records with an inconclusive call do not appear. Some structures have more than one record in an assay (separate samples or runs), and their calls can disagree. Activity calls are given as the source filed them. The call rests on the fitted dose curve; in most records, active means well fitted curve in the direction sought with a large enough effect in the repeat runs; inconclusive means weak or mixed curves; inactive means no such curve, though single readings can be large; an effect the other way counts as inactive or inconclusive.

Experiment [1] is described as follows: qHTS RealTime-Glo MT Cell Viability Assay in HepG2 cells - 40 hour (AID 1224870). Further: nearly all actives have a fitted effect of over 50% in size. In a few lines: (§1)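 Real-time viability: cells seeded at 600 per well together with NanoLuc and cell-permeant prosubstrate, compounds added after 5 h incubation. Luminescence tracked at 0, 8, 16, 24, 32 and 40 h of exposure.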
For orientation: In qHTS, concentration-response curves come from the screen itself.

Experiment [2] can be described thus: A CellTox Green Cytotoxicity Assay to monitor cytotoxicity in HEK293 cells - 40 hour (AID 1224871). Further: nearly all actives have a fitted effect of over 45% in size. In a few lines:
(§2)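 Tox21 screen in HEK293: membrane-impermeant cyanine dye fluoresces on binding dead-cell DNA; compound pinned 5 h post-seeding, plates held at 37 C, signal read repeatedly through 40 h.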

Experiment [3] in a line: qHTS RealTime-Glo MT Cell Viability Assay in HEK293 cells - 16 hour (AID 1224872). Further: nearly all actives have a fitted effect of over 50% in size. In a few lines: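 HEK293 cells seeded with NanoLuc/prosubstrate reagent, rested 5 h at 37 C, then dosed and kept at 37 C up to 40 h. Nonlytic real-time luminescence from viable cells read at 0, 8, 16, 24, 32 and 40 h.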
Experiment [4] is described as follows: qHTS RealTime-Glo MT Cell Viability Assay in HepG2 cells - 8 hour (AID 1224873). Further: nearly all actives have a fitted effect of over 55% in size. In a few lines:
as §1

Experiment [5] can be described thus: qHTS RealTime-Glo MT Cell Viability Assay in HEK293 cells - 40 hour (AID 1224874). Further: nearly all actives have a fitted effect of over 50% in size. Particulars: RealTime-Glo luminescence; max response: stronger effect = lower value. Summed up: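 HEK293 + NanoLuc + prosubstrate, 600 cells/well; 5 h, 37 C/5% CO2; compound 23 nL in DMSO by pintool; 37 C; luminescence read at 0, 8, 16, 24, 32 and 40 h time points.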
Experiment [6] is described as follows: A CellTox Green Cytotoxicity Assay to monitor cytotoxicity in HEK293 cells - 24 hour (AID 1224875). Further: nearly all actives have a fitted effect of over 45% in size. In a few lines: as §2
Experiment [7] is described as follows: A CellTox Green Cytotoxicity Assay to monitor cytotoxicity in HepG2 cells - 16 hour (AID 1224876). Further: nearly all actives have a fitted effect of over 45% in size. Summed up:
(§3)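 Measurements at 0, 8, 16, 24, 32 and 40 h of treatment captured CellTox Green fluorescence in HepG2 cells that had been co-plated with reagent and preincubated 5 h at 37 C/5% CO2.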

A short description of experiment [8]: qHTS RealTime-Glo MT Cell Viability Assay in HepG2 cells - 32 hour (AID 1224877). Further: nearly all actives have a fitted effect of over 55% in size. Summed up: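 HepG2 cells (600/well) were dispensed with RealTime-Glo reagents, incubated 5 h at 37 °C, then treated with compounds in DMSO for up to 40 h. Nonlytic NanoLuc luminescence reflecting viable cells was read at each stated time point.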
Experiment [9] is described as follows: A CellTox Green Cytotoxicity Assay to monitor cytotoxicity in HepG2 cells - 24 hour (AID 1224878). Further: nearly all actives have a fitted effect of over 45% in size. Summed up:
as §3

A short description of experiment [10]: A CellTox Green Cytotoxicity Assay to monitor cytotoxicity in HepG2 cells - 40 hour (AID 1224879). Further: nearly all actives have a fitted effect of over 40% in size. Summed up: as §3
On the % scale 0 is the no-effect control and ±100 the full control effect; potency means the concentration at half of the fitted maximal effect.

Consider `CCCCC(CC)COCC1CO1` (stereo not given), for which the Potency entry in experiment [1], in experiment [2], in experiment [3], in experiment [4], in experiment [6] and in [7] was “inactive” throughout. Moreover, the Potency result in [8], in experiment [9] and in experiment [10] was “inactive” throughout. Moreover, the max response in experiment [5] was 1.02% (inactive) and 0.683% (inactive).

In the case of `CN1C(C(=O)Nc2ccccn2)=C(O)c2ccccc2S1(=O)=O`, the Potency entry in experiment [1], in experiment [2], in experiment [3], in experiment [4], in [6] and in [7] was “inactive” throughout. Also, the Potency result in experiment [8], in [9] and in [10] was “inactive” in each case. Besides, the max response in experiment [5] is 10.9% (inactive) and -0.648% (inactive).

Take `Cc1ncc[nH]1`: the Potency entry in [1], in experiment [2], in experiment [3], in [4], in experiment [6] and in experiment [7] was “inactive” in each case. Besides, the Potency entry in experiment [8], in experiment [9] and in [10] was “inactive” in each case. The max response in experiment [5] is 3.53% (inactive) and 2.93% (inactive).

`Clc1nc(Cl)c(Cl)c(Cl)c1Cl`: the Potency result in [1], in experiment [3], in experiment [4], in [6], in experiment [7] and in [8] was “inactive” each time. Also, the Potency entry in experiment [9] and in experiment [10] was “inactive” throughout. Further, the Potency in [2] was 43.9 µM (active) and inactive. Further, the max response in experiment [5] is 1.46% (inactive) and 24.5% (inactive).

Regarding `O=P(O)(O)O`, the Potency result in experiment [1], in experiment [2], in experiment [3], in experiment [4], in [6] and in experiment [7] was “inactive” each time. In addition, the Potency result in experiment [8], in [9] and in experiment [10] was “inactive” each time. Moreover, the max response in [5] was -1.49% (inactive) and 1.49% (inactive).

As for `COC(=O)C1=C(C)NC(C)=C(C(=O)OCCN(C)Cc2ccccc2)C1c1cccc([N+](=O)[O-])c1` (stereo not given), the Potency in experiment [1] is 43.4 µM (active); in experiment [3], 21.7 µM (active) and 16.9 µM (active); in [4] it was 24.4 µM (active) and 19 µM (active); in [5], 24.4 µM (active) and 16.9 µM (active); in [8] it was 43.4 µM (active); in experiment [9] it was 48.7 µM (active) and inactive. For the same compound, the Potency in [10] is 48.7 µM (active) and inactive. Moreover, the Potency entry in [2], in [6] and in [7] was “inactive” throughout.

With `Cc1c(C(N)=O)cc([N+](=O)[O-])cc1[N+](=O)[O-]`, the Potency entry in [1], in [2], in experiment [3], in experiment [4], in experiment [6] and in experiment [7] was “inactive” each time. In addition, the Potency result in experiment [8], in [9] and in experiment [10] was “inactive” in each case. In addition, the max response in experiment [5] was 1.58% (inactive) and 7.25% (inactive).

Consider `CCCCCCCCCCCO`, for which the Potency entry in experiment [1], in experiment [2], in experiment [3], in [4], in [6] and in [7] was “inactive” throughout. The Potency result in [8], in experiment [9] and in experiment [10] was “inactive” throughout. For the same compound, the max response in experiment [5] is -2.32% (inactive) and 0.908% (inactive).

For the compound `NNc1ccc(C(=O)O)cc1`, the Potency entry in [1], in experiment [2], in experiment [3], in experiment [4], in experiment [6] and in [7] was “inactive” throughout. In addition, the Potency result in experiment [8], in [9] and in experiment [10] was “inactive” throughout. The max response in [5] is 12.1% (inactive).

Take `CCCc1c(OCCCCc2nn[nH]n2)ccc(C(C)=O)c1O`: the Potency entry in experiment [1], in experiment [2], in experiment [3], in [4], in experiment [6] and in experiment [7] was “inactive” throughout. For the same compound, the Potency entry in [8], in experiment [9] and in [10] was “inactive” in each case. Moreover, in [5], the max response is 0.608% (inactive) and 1.1% (inactive).

For the compound `O=[N+]([O-])c1ccc2c(c1)Cc1ccccc1-2`, the Potency result in experiment [1], in experiment [2], in experiment [3], in experiment [4], in experiment [6] and in experiment [7] was “inactive” each time. Also, the Potency entry in experiment [8], in [9] and in [10] was “inactive” throughout. Further, the max response in experiment [5] is 0.388% (inactive) and -3.63% (inactive).

For the compound `OCCO`, the Potency entry in experiment [1], in [2], in experiment [3], in [4], in [6] and in [7] was “inactive” in each case. Further, the Potency result in experiment [8], in experiment [9] and in [10] was “inactive” each time. In addition, the max response in experiment [5] is -5.99% (inactive) and -0.466% (inactive).

`O=C1OC2(c3cc(Br)c(O)c(Br)c3Oc3c2cc(Br)c(O)c3Br)c2c(Cl)c(Cl)c(Cl)c(Cl)c21`: the Potency result in experiment [1], in experiment [3], in [4] and in [8] was “inactive” each time. Moreover, the Potency in [2] is 4.91 µM (active) and 29.7 µM (active); in experiment [6] it was 3.9 µM (active) and 26.5 µM (active); in experiment [7], 3.1 µM (active) and 14.9 µM (active); in experiment [9] it was 3.1 µM (active) and 23.6 µM (active); in experiment [10], 3.1 µM (active) and 14.9 µM (active). Also, the max response in experiment [5] was -3.53% (inactive).

Turning to `Cc1ccc(C(=O)c2cc(O)c(O)c([N+](=O)[O-])c2)cc1`, the Potency entry in experiment [1], in [2], in [3], in [4], in [6] and in experiment [7] was “inactive” throughout. Moreover, the Potency entry in experiment [8] and in [9] was “inactive” throughout. Further, the Potency is 49 µM (active) in experiment [5]; 49 µM (active) and inactive in [10].

For `O=c1oc(=O)c2cc3c(=O)oc(=O)c3cc12`, the Potency entry in [1], in experiment [2], in [3], in [4], in experiment [6] and in experiment [7] was “inactive” throughout. Moreover, the Potency result in [8], in experiment [9] and in experiment [10] was “inactive” each time. In addition, in experiment [5], the max response was 5.31% (inactive) and 2.56% (inactive).

On to `O=C(COc1ccc(Cl)cc1)N1CCN(Cc2ccc3c(c2)OCO3)CC1`, for which the Potency result in experiment [1], in [2], in [4], in experiment [6], in experiment [7] and in experiment [8] was “inactive” throughout. For the same compound, the Potency entry in experiment [9] and in experiment [10] was “inactive” in each case. In addition, the Potency is 38.9 µM (active) and inactive in [3]; 38.9 µM (active) in experiment [5].

For `c1ccc2cc(Nc3ccc(Nc4ccc5ccccc5c4)cc3)ccc2c1`, the Potency entry in experiment [1], in [2], in experiment [3], in experiment [4], in [6] and in experiment [7] was “inactive” each time. The Potency result in experiment [8] and in experiment [9] was “inactive” each time. Besides, the max response in experiment [5] is 5.1% (inactive) and 1.69% (inactive). Moreover, the Potency entry in experiment [10] was “inactive and 12.3 µM (active)”.

With `CC(C)CC(C)(O)C#CC(C)(O)CC(C)C` (stereo not given), the Potency result in [1], in experiment [2], in [3], in experiment [4], in experiment [6] and in [7] was “inactive” throughout. The Potency result in experiment [8], in experiment [9] and in experiment [10] was “inactive” in each case. The max response in experiment [5] is -20.8% (inactive) and -13.4% (inactive).
